In PubChem BioAssay AID1259420 (Broad Institute, 2018):
In all, about 1,000 compounds went through this assay and about 250 (25%) were called active. Another 31% or so got no clear call; they are omitted. The rule behind the calls is not given here. Only a sample is shown. Entries with a potency or affinity are not part of this list.

Assay: compound activity on host-cell Toxoplasma growth – dose response (AID 1259420);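 note: host cells were HeLa; final incubation lasted 72 hours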
Settings: Toxoplasma gondii growth in host cells, no IFN-gamma

C[C@H]1[C@H](NC(=O)/C(=N\OC(C)(C)C(=O)O)c2csc(N)n2)C(=O)N1S(=O)(=O)O
max activity (at 19.5 µM unless noted): -8.75% [at 1.35 µM] (inactive)

OC[C@@H]1[C@@H](c2ccc(C#Cc3ccccc3F)cc2)[C@H]2CN(CC3CCOCC3)CCCCN12
max activity (at 19.5 µM unless noted): 24.4% (inactive)

CCc1cnc(N2[C@@H](C#N)[C@@H](c3ccc(C4=CCCCC4)cc3)[C@@H]2CO)s1
max activity (at 19.5 µM unless noted): -7.27% (inactive)

CCS(=O)(=O)N1[C@H](CO)[C@@H](c2ccc(C#Cc3ccccc3F)cc2)[C@@H]1C#N
max activity (at 19.5 µM unless noted): 10.1% [at 2.35 µM] (inactive)

OC[C@H]1[C@H](c2ccc(C#Cc3ccccc3F)cc2)[C@H]2CN(CC3CCOCC3)CCCCN21
max activity (at 19.5 µM unless noted): 7.1% [at 0.16 µM] (inactive)

CCc1cnc(N2[C@H](C#N)[C@@H](c3ccc(C#Cc4ccccc4F)cc3)[C@H]2CO)s1
max activity (at 10 µM): 8.24% (inactive) | max activity (at 19.5 µM): 32.4% (inactive)

CCS(=O)(=O)N1CC(=O)N2[C@H](CO)[C@@H](c3ccc(-c4cccc(F)c4)cc3)[C@@H]2C1
max activity (at 0.6 µM): 7.66% (inactive) | max activity (at 1.2 µM): -9.75% (inactive)

CCC(=O)N1CC(=O)N2[C@@H](CO)[C@@H](c3ccc(C#CCC(C)C)cc3)[C@@H]2C1
max activity (at 19.5 µM unless noted): 8.67% [at 0.3 µM] (inactive)

O=C(NC1CCCCC1)N1C[C@@H]2N[C@H](C1)C2c1ccc(-c2ccc(F)cc2)cc1 (stereo partly drawn)
max activity (at 19.5 µM unless noted): 22.3% [at 10 µM] (inactive)

COC[C@@H]1CN(CC2CC2)C[C@@]12CCN(CCc1ccccc1)C2
max activity (at 19.5 µM unless noted): 18.3% (inactive)

N#Cc1cccc(-c2ccc3c(c2)[C@@H]2[C@@H](CCN2C(=O)c2ccccc2F)[C@@H](CO)N3)c1
max activity (at 19.5 µM unless noted): -14.2% [at 1.2 µM] (inactive)

Cc1ccccc1S(=O)(=O)N1CCCCN2[C@H](CO)[C@H](c3ccc(C#CCN(C)C)cc3)[C@H]2C1
max activity (at 19.5 µM unless noted): 8.8% (inactive)

CCN1CC(C(=O)O)CN2CCN(C(=O)c3ccncc3F)CC2C1 (stereo not drawn)
max activity (at 19.5 µM unless noted): -9.96% [at 1.2 µM] (inactive)

CC[C@H](C(=O)N1CCCC[C@H]1C(=O)O[C@H](CCc1ccc(OC)c(OC)c1)c1cccc(OCC(=O)NCCNC(=O)COc2cccc([C@@H](CCc3ccc(OC)c(OC)c3)OC(=O)[C@@H]3CCCCN3C(=O)[C@@H](CC)c3cc(OC)c(OC)c(OC)c3)c2)c1)c1cc(OC)c(OC)c(OC)c1
max activity (at 19.5 µM unless noted): -10.8% [at 5 µM] (inactive)

C1=CC[C@H]2CN(c3ncnc4[nH]ccc34)C[C@H]2C1
max activity (at 19.5 µM unless noted): 15.7% [at 10 µM] (inactive)

CCN1CCn2c(-c3cccc(F)c3)cnc2C12CCN(c1ncccn1)CC2
max activity (at 19.5 µM unless noted): -16.6% [at 2.6 µM] (inactive)

FC(F)(F)C1CN(c2cc(-c3ccccc3)nc3ccccc23)CCO1 (stereo not drawn)
max activity (at 19.5 µM unless noted): -8.74% [at 1.2 µM] (inactive)

C/C=C/c1ccc(C2[C@H]3CNC[C@@H]2N3Cc2ccc3c(c2)OCO3)cc1 (stereo partly drawn)
max activity (at 19.5 µM unless noted): 11.3% (inactive)

Fc1ccc(F)c(CN2[C@@H]3CNC[C@H]2C3c2ccc(-c3ccncc3)cc2)c1 (stereo partly drawn)
max activity (at 0.16 µM): -17.4% (inactive) | max activity (at 10 µM): -4.19% (inactive)

C[C@@H]1CN([C@@H](C)CO)C(=O)Cc2cc(NS(=O)(=O)c3ccc(Cl)cc3)ccc2O[C@@H]1CN(C)C(=O)Nc1ccc(C(F)(F)F)cc1
max activity (at 19.5 µM unless noted): 23.3% (inactive)

CC(C)N1CCC(c2ccnc3c(C(=O)N4CCCN(C)CC4)ncn23)CC1
max activity (at 19.5 µM unless noted): -10.4% [at 5 µM] (inactive)

N#C[C@H]1[C@H](c2ccc(-c3cccc(F)c3)cc2)[C@H](CO)N1C(=O)NC1CCCC1
max activity (at 19.5 µM unless noted): 27.1% (inactive)

COCC(=O)N1[C@H](C#N)[C@H](c2ccc(C#CCC3CCCC3)cc2)[C@@H]1CO
max activity (at 19.5 µM unless noted): 6.51% [at 10 µM] (inactive)

N#C[C@@H]1[C@@H](c2ccc(C#Cc3cccnc3)cc2)[C@@H](CO)N1C(=O)NC1CCCCC1
max activity (at 19.5 µM unless noted): -10.9% (inactive)

N#C[C@@H]1[C@H](c2ccc(-c3cccc(F)c3)cc2)[C@@H](CO)N1C(=O)NC1CCCC1
max activity (at 19.5 µM unless noted): 22.7% (inactive)

N#C[C@H]1[C@@H](c2ccc(-c3cccc(F)c3)cc2)[C@H](CO)N1C(=O)NC1CCCC1
max activity (at 1.2 µM): -11.5% (inactive) | max activity (at 19.5 µM): 14.4% (inactive)

C/C=C/c1ccc([C@H]2[C@H](CO)N3C(=O)CN(C(=O)NC4CCCCC4)C[C@@H]23)cc1
max activity (at 19.5 µM unless noted): -12.8% (inactive)

CCC(C)NC(=O)Cn1c(=O)c(S(=O)(=O)c2ccccc2)cc2ccccc21 (stereo not drawn)
max activity (at 19.5 µM unless noted): -6.38% [at 1.2 µM] (inactive)

COc1ccc(CN2C[C@@H]3CN(Cc4cnn(C)c4)C[C@H]3C2=O)cc1
max activity (at 19.5 µM unless noted): -13% [at 10 µM] (inactive)

Cc1cccc(S(=O)(=O)N2C[C@H]3[C@@H](c4ccccc42)[C@@H](CO)N3C(=O)c2ccccc2)c1
max activity (at 19.5 µM unless noted): 6.73% [at 0.16 µM] (inactive)

COCCC(=O)N1C[C@H](OCc2ccccn2)[C@@H]2COC[C@@H]21
max activity (at 19.5 µM unless noted): -16.7% [at 0.3 µM] (inactive)

Oc1cccc(-c2nccn2-c2cccc(-c3ccn[nH]3)c2)c1
max activity (at 19.5 µM unless noted): -6.88% [at 10 µM] (inactive)

O=S(=O)(Cc1ccccc1)N1CC2CN(Cc3cccc(Cl)c3)CC2C1 (stereo not drawn)
max activity (at 19.5 µM unless noted): 19.1% (inactive)

Cc1ccccc1-c1ccc([C@H]2[C@@H](CO)N3C(=O)CN(C(=O)c4ccncc4)C[C@H]23)cc1
max activity (at 19.5 µM unless noted): -12.2% [at 5 µM] (inactive)

CC(C)CNc1nc2c(cc1C(=O)NC(C)C)CCN(c1ccncn1)CC2
max activity (at 19.5 µM unless noted): -10.6% [at 5 µM] (inactive)

O=C(Nc1ccccc1F)N1CCCCN2[C@H](C1)[C@H](c1ccc(/C=C/c3ccccc3)cc1)[C@@H]2CO
max activity (at 19.5 µM unless noted): 13.2% (inactive)

COc1ccccc1-c1ccc([C@@H]2[C@@H](CO)N3CCCCN(C(=O)c4cccnc4)C[C@@H]23)cc1
max activity (at 19.5 µM unless noted): -4.65% [at 5 µM] (inactive)

COc1ccccc1-c1ccc([C@@H]2[C@H]3CN(C(=O)c4cccnc4)CCCCN3[C@H]2CO)cc1
max activity (at 19.5 µM unless noted): 9.09% [at 0.16 µM] (inactive)

COc1ccccc1-c1ccc([C@@H]2[C@H](CO)N3CCCCN(C(=O)c4cccnc4)C[C@@H]23)cc1
max activity (at 19.5 µM unless noted): 16.2% (inactive)

CCN1C(=O)CO[C@H]2CN(C(=O)c3cnc4ccccc4c3)C[C@@H]21
max activity (at 19.5 µM unless noted): -7.5% [at 0.16 µM] (inactive)

Cn1cnc2c1C(C(=O)O)CN(C(=O)c1ccsc1)C2 (stereo not drawn)
max activity (at 19.5 µM unless noted): -15.3% [at 10 µM] (inactive)

CCn1cc(NC(=O)c2cccc(CN3C[C@@H](C)O[C@@H](C)C3)c2)nn1
max activity (at 19.5 µM unless noted): -7.36% [at 0.3 µM] (inactive)

CN(C)C(=O)c1ccc2nnc3ncn(Cc4ccccc4)c3c2c1
max activity (at 19.5 µM unless noted): 9.7% [at 2.6 µM] (inactive)

O=C(Cc1ccccn1)N1CC(=O)N2[C@H](CO)[C@@H](c3ccc(C#CCC4CCCC4)cc3)[C@@H]2C1
max activity (at 19.5 µM unless noted): 18.5% (inactive)

O=C(c1ccc(F)cc1)N1CC(=O)N2[C@H](CO)[C@@H](c3ccc(C#CCC4CCCC4)cc3)[C@@H]2C1
max activity (at 19.5 µM unless noted): 23.3% (inactive)

CS(=O)(=O)N1CC(=O)N2[C@H](C1)[C@@H](c1ccc(C#Cc3ccc(F)cc3)cc1)[C@@H]2CO
max activity (at 19.5 µM unless noted): 5.83% [at 2.6 µM] (inactive)

CS(=O)(=O)N1CC(=O)N2[C@H](CO)[C@@H](c3ccc(C#Cc4ccc(F)cc4)cc3)[C@H]2C1
max activity (at 19.5 µM unless noted): 15.4% (inactive)

O=C(Cc1ccccn1)N1CC(=O)N2[C@H](C1)[C@H](c1ccc(C#CCC3CCCC3)cc1)[C@@H]2CO
max activity (at 19.5 µM unless noted): 12.6% (inactive)

O=C(Cc1ccccn1)N1CC(=O)N2[C@H](CO)[C@@H](c3ccc(C#CCC4CCCC4)cc3)[C@H]2C1
max activity (at 19.5 µM unless noted): 20.5% (inactive)

CS(=O)(=O)N1CCOC2C(COc3ncccn3)CCC21 (stereo not drawn)
max activity (at 19.5 µM unless noted): -15% [at 0.3 µM] (inactive)

CCOC(=O)c1c(C)[nH]c(-c2ccccc2)c1-c1ccccc1
max activity (at 19.5 µM unless noted): 4.75% [at 10 µM] (inactive)

O=C(O)c1ccc(C2C(=O)NNCC2N2CCCC2)s1 (stereo not drawn)
max activity (at 0.16 µM): 8.24% (inactive) | max activity (at 19.5 µM): 10.9% (inactive)

Fc1cccnc1OC1COC2(CCN(Cc3ccsc3)CC2)C1 (stereo not drawn)
max activity (at 19.5 µM unless noted): 18.6% (inactive)

C[C@@H](N)C1CCC(C(=O)Nc2ccncc2)CC1 (stereo partly drawn)
max activity (at 19.5 µM unless noted): -12.3% [at 0.08 µM] (inactive)

Cc1cccc(-n2ncc3c(NC4CCCCCCCCCCC4)ncnc32)c1
max activity (at 19.5 µM unless noted): 8.82% [at 10 µM] (inactive)

COc1cccc(NC(=O)N2CC(=O)N3[C@@H](CO)[C@@H](c4ccc(C#CCC5CCCC5)cc4)[C@@H]3C2)c1
max activity (at 19.5 µM unless noted): 9.07% [at 21 µM] (inactive)

COc1ccc(C#Cc2ccc([C@@H]3[C@H](CO)N4C(=O)CN(C(=O)NC(C)C)C[C@@H]34)cc2)cc1
max activity (at 5 µM): -8.81% (inactive) | max activity (at 19.5 µM): -6.49% (inactive)

COc1ccc(C#Cc2ccc([C@@H]3[C@H]4CN(C(=O)NC(C)C)CC(=O)N4[C@H]3CO)cc2)cc1
max activity (at 19.5 µM unless noted): 9.38% [at 0.6 µM] (inactive)

COc1cccc(NC(=O)N2CC(=O)N3[C@H](C2)[C@H](c2ccc(C#CCC4CCCC4)cc2)[C@@H]3CO)c1
max activity (at 19.5 µM unless noted): 38.8% [at 21 µM] (inactive)

COc1ccc(C#Cc2ccc([C@H]3[C@H]4CN(C(=O)NC(C)C)CC(=O)N4[C@H]3CO)cc2)cc1
max activity (at 19.5 µM unless noted): 13% [at 10 µM] (inactive)

O=C1NCC(=O)N2CCN(C(=O)Nc3cc(Cl)cc(Cl)c3)CC12 (stereo not drawn)
max activity (at 19.5 µM unless noted): 17.6% [at 2.6 µM] (inactive)

CC(=O)N1Cc2ncn(CC3CC3)c2C(COCC2CCOCC2)C1 (stereo not drawn)
max activity (at 19.5 µM unless noted): -7.3% [at 0.16 µM] (inactive)

C=CCN1CCC2(CC1)CC(NCc1ccc(C)s1)c1ccccc1O2 (stereo not drawn)
max activity (at 19.5 µM unless noted): 5.11% [at 0.3 µM] (inactive)

COc1ccc(C#Cc2ccc([C@H]3[C@@H](CO)N4C(=O)CN(C(=O)NC(C)C)C[C@@H]34)cc2)cc1
max activity (at 19.5 µM unless noted): 22.6% (inactive)

CCCNC(=O)N1CC(=O)N2[C@@H](CO)[C@H](c3ccc(C#Cc4cccc(OC)c4)cc3)[C@@H]2C1
max activity (at 19.5 µM unless noted): 15.9% (inactive)

CCCNC(=O)N1CC(=O)N2[C@H](C1)[C@@H](c1ccc(C#Cc3cccc(OC)c3)cc1)[C@@H]2CO
max activity (at 19.5 µM unless noted): 8.44% [at 2.35 µM] (inactive)

C/C=C/c1ccc([C@H]2[C@H]3CN(C(=O)Nc4cccc(OC)c4)CC(=O)N3[C@H]2CO)cc1
max activity (at 19.5 µM unless noted): -14.5% [at 2.6 µM] (inactive)
